Test results published in PubChem BioAssay (NCATS).
Values joined by “and” are separate entries in the source; they are usually repeats but may differ in a detail not shown here. Identical values can stand only once. Inconclusive results are not listed. Active and inactive are the calls of the source. Unless noted, the call rests on the fitted dose curve; in most records, active means well fitted curve in the direction sought with a large enough effect; inconclusive means small, poorly fitted or top-dose-only effect, or another doubt; inactive means no such curve, though single readings can be large; an effect the other way counts as inactive or inconclusive.

How the values were obtained:
[1] = Cell Viability - Jurkat (AID 426;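 active means dose-dependent loss of cell ATP signal giving a full or clear fitted curve, ranked by lower potency value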; further: potency means the concentration at half of the fitted maximal effect); conditions: qHTS
How it was run: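 Jurkat (Clone E6-1) cells, 5000/well in complete medium, exposed to compounds for 40 hr at 37C; intracellular ATP measured by CellTiter-Glo luminescence after 20 min at room temperature. AC50 from Hill fits.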

[2] = Cell Viability - NIH 3T3 (AID 541); conditions: NIH 3T3 cell viability, qHTS; activity change, negative = cytotoxicity: at 92.2 µM (top of the series);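 further: plate controls were DMSO alone for no effect and tamoxifen positive control for full effect; nearly all actives have a fitted effect of over 25% in size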
How it was run: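 Mouse NIH 3T3 fibroblasts, 1000 cells/well, rested 5 hr at 37 °C, then exposed to compound for 40 hr at 37 °C in complete medium. Viability read as intracellular ATP by CellTiter-Glo luminescence; AC50 from Hill-equation fits of concentration-response data.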

[3] = MultiTox-Fluor Cytotoxicity Assay - LYMP1-002 - Dead Cells (AID 960); conditions: LYMP1-002 lymphoblastoid cells, dead-cell protease fluorescence; series mostly up to 46.1 µM;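 further: 0% = DMSO and 100% = tetraoctylammonium bromide; nearly all actives have a fitted effect of over 60% in size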
How it was run: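 Human lymphoblastoid LYMP1-002 cells, 2500/well, treated 16 h at 37 C; dead-cell protease cleavage of bis-AAF-R110 read by fluorescence (485/520); normalized to DMSO and 15 uM tetraoctylammonium bromide; AC50 from Hill fit.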

[4] = Cell Viability - LYMP2-009 (AID 968); conditions: LYMP2-009 lymphoblastoid cell viability; series mostly up to 92.2 µM;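 further: cells exposed to compound for 24 h at 37 °C; 0% = DMSO alone and the full-kill end = tetraoctylammonium bromide at 92 µM; nearly all actives have a fitted effect of over 55% in size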
[5] = Cell Viability - LYMP2-019 (AID 973); conditions: LYMP2-019 lymphoblastoid cell line viability; series mostly up to 92.2 µM;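 further: cells exposed to compound for 24 h at 37 °C; 0% = DMSO alone and full effect = 92 µM tetraoctylammonium bromide; nearly all actives have a fitted effect of over 55% in size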
How it was run: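 Human lymphoblastoid LYMP2-019 cells (2500/well) preincubated 5 h at 37 C, then treated 24 h at 37 C in complete medium. Viability by CellTiter-Glo ATP luminescence after 30 min at room temperature; AC50 from Hill fits.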

[6] = target: Glucocorticoid receptor (Homo sapiens) (UniProt P04150); test: qHTS assay for small molecule agonists of glucocorticoid receptor signaling (AID 588532; active means well fitted curve in the direction sought with a large enough effect in the signal ratio, with a control signal flat; the % refers to the signal ratio;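 further: 100% = dexamethasone at 0.1 µM and 0% = DMSO only wells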); conditions: HeLa MMTV-bla, beta-lactamase ratio, agonist, 18 h; stronger effect = higher value; percent of dexamethasone control, DMSO zero
Chain of Glucocorticoid receptor (Homo sapiens) (P04150 whole entry, looked up): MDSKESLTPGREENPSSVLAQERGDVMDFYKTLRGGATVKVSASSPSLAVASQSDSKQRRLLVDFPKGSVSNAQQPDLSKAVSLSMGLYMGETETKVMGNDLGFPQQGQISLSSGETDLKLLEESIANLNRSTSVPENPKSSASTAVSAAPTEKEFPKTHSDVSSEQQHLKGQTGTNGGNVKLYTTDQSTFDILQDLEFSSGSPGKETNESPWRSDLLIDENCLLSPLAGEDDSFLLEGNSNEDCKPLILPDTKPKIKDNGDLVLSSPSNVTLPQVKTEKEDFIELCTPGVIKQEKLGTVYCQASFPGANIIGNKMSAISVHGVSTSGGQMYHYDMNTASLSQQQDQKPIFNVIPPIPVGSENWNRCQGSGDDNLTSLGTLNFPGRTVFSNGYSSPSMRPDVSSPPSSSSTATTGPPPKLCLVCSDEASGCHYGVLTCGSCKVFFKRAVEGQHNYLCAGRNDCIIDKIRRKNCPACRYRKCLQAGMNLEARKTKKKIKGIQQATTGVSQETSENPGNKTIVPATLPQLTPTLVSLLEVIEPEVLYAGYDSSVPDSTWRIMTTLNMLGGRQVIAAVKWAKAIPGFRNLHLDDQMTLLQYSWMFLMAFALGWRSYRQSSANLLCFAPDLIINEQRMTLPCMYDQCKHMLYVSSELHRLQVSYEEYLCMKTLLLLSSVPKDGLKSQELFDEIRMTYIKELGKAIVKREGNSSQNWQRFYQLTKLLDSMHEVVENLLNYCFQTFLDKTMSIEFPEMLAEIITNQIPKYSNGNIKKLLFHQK
How it was run: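 MMTV-bla HeLa, beta-lactamase reporter; medium with 1% charcoal/dextran-stripped FBS; cpds up to 92 uM, 18 h, 37 C; CCF4 readout 460/530 nm; Hill fit → EC50, efficacy vs 0.1 uM dexamethasone = 100%.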

[7] = qHTS assay for small molecule agonists of retinoid X receptor alpha signaling (AID 588544); conditions: HEK293T RXRa-UAS-bla, beta-lactamase reporter, 18 h; 530 nm emission
[8] = target: Thyroid hormone receptor beta (Homo sapiens) (UniProt P10828); test: qHTS assay for small molecule agonists of thyroid hormone receptor beta signaling (AID 588545; calls by dose curve); conditions: TR-UAS-bla GripTite HEK 293, beta-lactamase ratio, agonist mode, 18 h; series mostly up to 76.7 µM
Chain of Thyroid hormone receptor beta (Homo sapiens) (P10828 whole entry, looked up): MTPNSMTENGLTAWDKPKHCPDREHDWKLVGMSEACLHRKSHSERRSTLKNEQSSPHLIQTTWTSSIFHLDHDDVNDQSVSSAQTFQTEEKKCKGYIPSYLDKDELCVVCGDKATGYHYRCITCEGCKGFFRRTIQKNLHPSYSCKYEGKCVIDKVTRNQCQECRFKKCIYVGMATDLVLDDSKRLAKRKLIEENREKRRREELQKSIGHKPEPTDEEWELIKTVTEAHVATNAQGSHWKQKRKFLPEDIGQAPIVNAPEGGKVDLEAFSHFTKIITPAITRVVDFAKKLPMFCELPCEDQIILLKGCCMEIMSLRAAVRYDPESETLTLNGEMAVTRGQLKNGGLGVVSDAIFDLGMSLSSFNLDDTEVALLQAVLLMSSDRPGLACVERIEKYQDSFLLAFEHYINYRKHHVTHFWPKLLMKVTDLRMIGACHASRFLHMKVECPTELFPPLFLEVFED
How it was run: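 Cells (2500/well) were seeded, incubated 4 hrs at 37 C, dosed with a compound series, incubated 18 hrs, loaded with CCF4 dye for 2 hrs at RT, then read for fluorescence. Data were scaled between DMSO (0%) and 10 nM T3 (100%).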

[9] = target: Voltage-gated inwardly rectifying potassium channel KCNH2 (Homo sapiens) (UniProt Q12809); test: qHTS Assay for Small Molecule Inhibitors of the Human hERG Channel Activity (AID 588834); conditions: U2OS BacMam hERG, FluxOR thallium flux fluorescence; series mostly up to 92.2 µM;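 further: top concentration of the series differs between compounds; on the % scale 0 is the no-effect control and ±100 the full control effect; lower thallium flux fluorescence means stronger hERG block; nearly all actives have a fitted effect of over 50% in size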
Chain of Voltage-gated inwardly rectifying potassium channel KCNH2 (Homo sapiens) (Q12809 whole entry, looked up): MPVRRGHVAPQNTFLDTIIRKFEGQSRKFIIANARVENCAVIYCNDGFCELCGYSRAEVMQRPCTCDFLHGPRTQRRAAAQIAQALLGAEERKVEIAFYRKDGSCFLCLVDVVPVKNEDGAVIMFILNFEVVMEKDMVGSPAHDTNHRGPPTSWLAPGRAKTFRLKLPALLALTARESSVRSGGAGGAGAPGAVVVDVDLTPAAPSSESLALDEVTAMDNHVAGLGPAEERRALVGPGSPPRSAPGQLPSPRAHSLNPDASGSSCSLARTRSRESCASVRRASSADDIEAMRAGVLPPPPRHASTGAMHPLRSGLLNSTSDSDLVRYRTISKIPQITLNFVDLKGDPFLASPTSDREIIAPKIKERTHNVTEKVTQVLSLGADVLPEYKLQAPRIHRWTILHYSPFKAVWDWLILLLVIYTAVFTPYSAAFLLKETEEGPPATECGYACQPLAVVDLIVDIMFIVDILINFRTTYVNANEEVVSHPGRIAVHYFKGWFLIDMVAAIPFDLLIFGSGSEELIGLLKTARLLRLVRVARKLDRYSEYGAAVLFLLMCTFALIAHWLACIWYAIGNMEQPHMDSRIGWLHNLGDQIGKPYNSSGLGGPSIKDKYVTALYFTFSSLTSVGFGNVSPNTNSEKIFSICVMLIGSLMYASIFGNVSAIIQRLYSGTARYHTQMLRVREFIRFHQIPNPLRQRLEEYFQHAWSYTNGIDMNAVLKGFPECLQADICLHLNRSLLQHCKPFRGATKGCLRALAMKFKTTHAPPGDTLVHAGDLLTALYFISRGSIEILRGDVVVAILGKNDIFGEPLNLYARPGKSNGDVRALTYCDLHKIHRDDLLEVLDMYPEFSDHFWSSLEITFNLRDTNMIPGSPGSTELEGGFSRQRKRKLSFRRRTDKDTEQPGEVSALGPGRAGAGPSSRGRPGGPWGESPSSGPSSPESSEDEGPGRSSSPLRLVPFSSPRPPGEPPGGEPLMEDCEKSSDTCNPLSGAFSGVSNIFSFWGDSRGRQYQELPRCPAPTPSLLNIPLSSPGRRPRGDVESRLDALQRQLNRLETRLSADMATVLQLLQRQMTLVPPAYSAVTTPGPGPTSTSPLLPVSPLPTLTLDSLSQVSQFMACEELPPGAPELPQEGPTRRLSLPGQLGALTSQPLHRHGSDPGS
How it was run: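 Concentration-response qHTS measuring drop in thallium-sensitive dye signal. U2OS cells carrying BacMam hERG; compound exposure ~10 min, then stimulation buffer and 2 min read at 1 sec intervals.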

[10] = qHTS assay for small molecule agonists of the antioxidant response element (ARE) signaling pathway (AID 651741; active means well fitted activation curve with a large enough effect in the signal ratio; the % refers to the signal ratio; further: potency means the concentration at half of the fitted maximal effect; on activation: % of control where 0% means no effect); conditions: HepG2 ARE-bla reporter, beta-lactamase FRET ratio, 16 h; series mostly up to 96 µM
How it was run: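 Compounds in DMSO are pinned onto HepG2 ARE-bla cells (2,000/well) that were preincubated 5 h; plates stay 16 h at 37 C, then beta-lactamase activity is detected with LiveBLAzer B/G substrate by fluorescence.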

[11] = target: Tumor necrosis factor (Homo sapiens) (UniProt P01375); test: qHTS assay to identify small molecules that stimulate Tumor Necrosis Factor-alpha (TNF-alpha) secretion (AID 651757; active means well fitted curve in the direction sought with a large enough effect in the signal ratio; the % refers to the signal ratio; further: 0% is about no effect); conditions: Human cells, HTRF 665/615 ratio; series mostly up to 92.2 µM
Chain of Tumor necrosis factor (Homo sapiens) (P01375 whole entry, looked up): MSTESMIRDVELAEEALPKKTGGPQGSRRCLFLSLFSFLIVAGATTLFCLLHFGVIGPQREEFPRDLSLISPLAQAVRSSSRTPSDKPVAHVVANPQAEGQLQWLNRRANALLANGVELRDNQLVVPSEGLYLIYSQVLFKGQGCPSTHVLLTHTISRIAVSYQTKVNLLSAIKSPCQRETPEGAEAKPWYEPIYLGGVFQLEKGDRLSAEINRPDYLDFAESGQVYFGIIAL
How it was run: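 THP-1 cells (3000/well) exposed to compounds 17 hrs at 37 C. Secreted TNF-alpha detected by HTRF with cryptate- and XL665-labeled anti-TNF-alpha antibodies after 3 hr at room temperature.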

[12] = target: Nuclear receptor ROR-gamma (Homo sapiens) (UniProt P51449); test: qHTS assay for small molecule antagonists of the retinoid-related orphan receptor gamma (ROR-gamma) signaling pathway (AID 651802); conditions: ROR-gamma antagonist cell reporter assay; series mostly up to 92.2 µM;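 further: luciferase reporter luminescence driven by ROR response element; on the % scale 0 is the no-effect control and ±100 the full control effect; nearly all actives have a fitted effect of over 60% in size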
Chain of Nuclear receptor ROR-gamma (Homo sapiens) (P51449 whole entry, looked up): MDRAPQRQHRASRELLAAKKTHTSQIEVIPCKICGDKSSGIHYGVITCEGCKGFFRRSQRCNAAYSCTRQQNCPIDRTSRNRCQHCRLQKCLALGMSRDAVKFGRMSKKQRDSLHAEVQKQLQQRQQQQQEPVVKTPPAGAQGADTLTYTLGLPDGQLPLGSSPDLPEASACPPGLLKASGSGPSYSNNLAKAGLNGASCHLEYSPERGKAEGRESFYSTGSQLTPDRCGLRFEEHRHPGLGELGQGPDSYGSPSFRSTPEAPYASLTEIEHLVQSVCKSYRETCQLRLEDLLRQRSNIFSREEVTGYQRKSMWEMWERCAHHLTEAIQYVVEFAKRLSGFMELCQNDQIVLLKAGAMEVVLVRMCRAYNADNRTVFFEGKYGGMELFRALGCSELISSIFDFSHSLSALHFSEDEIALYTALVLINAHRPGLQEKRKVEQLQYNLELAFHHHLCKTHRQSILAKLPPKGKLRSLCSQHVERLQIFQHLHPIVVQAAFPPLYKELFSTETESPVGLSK
How it was run: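 CHO cells with TET-inducible ROR-gamma and RORE-luciferase reporter, dosed then doxycycline-induced. After 16 h at 37C, One-Glo luminescence read; decreased signal indicates antagonism.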

[13] = qHTS assay for small molecule agonists of the antioxidant response element (ARE) signaling pathway measured by Nrf2-dependant transcriptional activity (AID 720636; active means well fitted curve in the direction sought with a large enough effect in the repeat runs; an effect the other way counts as inactive or inconclusive; further: % of control where 0% means no effect); conditions: ARE-luc HepG2, Nrf2 luciferase reporter, 16 h; series mostly up to 92.4 µM
How it was run: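 Nrf2-dependent transcription read as ONE-Glo luciferase signal from ARE-luc HepG2 reporter cells after 16 hr compound treatment at 37 C, 5% CO2, in assay medium with 1% dialyzed FBS.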

[14] = qHTS assay for small molecule activators of the human pregnane X receptor (PXR) signaling pathway (AID 720659; call rule not given here; further: 0% is about no effect); conditions: DPX-2 HepG2 CYP3A4-luciferase, 24 h; series mostly up to 92.3 µM
[15] = target: Mitogen-activated protein kinase 10 (Mus musculus) (UniProt Q61831); test: JNK3 AlphaScreen Assay (AID 530; active means well fitted curve in either direction with a large enough effect, not every such curve was filed as active;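 further: kinase came from lysate of stimulated human HepG2 cells; signal reports phosphorylation of biotinylated GST-cJun 1-79 at Ser73 with 10 µM ATP; on the % scale 0 is the no-effect control and ±100 the full control effect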); conditions: JNK3 lysate, c-Jun phosphorylation; series mostly up to 11.4 µM
How it was run: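 Inhibitors reduce antibody binding to phosphorylated biotin-cJun, lowering AlphaScreen luminescence. Lysates from HepG2 cells pre-activated by IL-1beta plus TNF-alpha supplied JNK3; compounds were titrated.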

[16] = target: Cytochrome P450 3A4 (Homo sapiens) (UniProt P08684); test: qHTS Assay for Inhibitors and Substrates of Cytochrome P450 3A4 (AID 884); conditions: recombinant CYP3A4, Luciferin-PPXE luminescence; series mostly up to 57.1 µM; further: on the % scale 0 is the no-effect control and ±100 the full control effect; nearly all actives have a fitted effect of over 50% in size
Chain of Cytochrome P450 3A4 (Homo sapiens) (P08684 whole entry, looked up): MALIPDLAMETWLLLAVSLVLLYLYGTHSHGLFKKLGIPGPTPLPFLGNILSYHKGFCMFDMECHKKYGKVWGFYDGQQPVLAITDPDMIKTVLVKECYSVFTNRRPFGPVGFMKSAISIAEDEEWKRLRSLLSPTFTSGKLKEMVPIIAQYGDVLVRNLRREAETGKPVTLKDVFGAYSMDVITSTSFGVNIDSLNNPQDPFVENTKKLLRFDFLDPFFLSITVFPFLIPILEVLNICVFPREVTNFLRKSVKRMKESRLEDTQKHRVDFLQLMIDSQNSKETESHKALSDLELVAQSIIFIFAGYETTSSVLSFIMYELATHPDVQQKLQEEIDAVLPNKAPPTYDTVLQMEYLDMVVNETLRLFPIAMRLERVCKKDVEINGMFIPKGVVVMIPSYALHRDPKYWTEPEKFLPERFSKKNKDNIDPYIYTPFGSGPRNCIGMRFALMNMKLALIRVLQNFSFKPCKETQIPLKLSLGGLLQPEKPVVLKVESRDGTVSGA
How it was run: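 20 nM human CYP3A4 with 25 uM Luciferin-PPXE (at KM) in 200 mM KPO4, preincubated 10 min with compound; NADPH regeneration started a 60 min RT reaction. Luciferin detected by luminescence, normalized to 57 uM ketoconazole as full inhibition.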

[17] = target: Vitamin D3 receptor (Homo sapiens) (UniProt P11473); test: qHTS assay for small molecule antagonists of vitamin D receptor signaling (AID 588541; calls by dose curve;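 further: receptor activated by calcitriol during compound treatment; on the % scale 0 is the no-effect control and ±100 the full control effect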); conditions: HEK293T VDR-UAS-bla, beta-lactamase ratio, antagonist mode; series mostly up to 76.7 µM
Chain of Vitamin D3 receptor (Homo sapiens) (P11473 whole entry, looked up): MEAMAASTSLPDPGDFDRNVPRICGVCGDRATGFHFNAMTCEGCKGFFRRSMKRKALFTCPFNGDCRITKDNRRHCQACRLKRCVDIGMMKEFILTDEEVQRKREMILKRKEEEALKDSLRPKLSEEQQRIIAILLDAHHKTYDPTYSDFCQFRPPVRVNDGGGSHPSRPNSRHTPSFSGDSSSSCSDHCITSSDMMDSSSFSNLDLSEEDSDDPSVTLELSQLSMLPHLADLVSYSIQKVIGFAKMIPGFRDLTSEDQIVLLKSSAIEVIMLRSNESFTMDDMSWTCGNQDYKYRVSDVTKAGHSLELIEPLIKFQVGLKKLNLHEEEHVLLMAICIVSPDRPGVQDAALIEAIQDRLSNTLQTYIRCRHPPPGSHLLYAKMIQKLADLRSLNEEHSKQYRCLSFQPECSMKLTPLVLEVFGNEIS
How it was run: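 VDR-UAS-bla HEK293T cells (2000/well, 2% charcoal-stripped FBS) were treated with titrated compounds plus 1-alpha,25-dihydroxyvitamin D3 (50 nM or 3 nM final) for 16 h at 37 C. CCF4 beta-lactamase fluorescence was read; Hill fits gave IC50.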

[18] = target: Vitamin D3 receptor (Homo sapiens) (UniProt P11473); test: qHTS assay for small molecule agonists of vitamin D receptor signaling (AID 588543; calls by dose curve;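 further: 0% = DMSO basal and 100% = reference agonist control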); conditions: HEK293T VDR-UAS-bla, beta-lactamase ratio, 16 h; series mostly up to 76.8 µM
How it was run: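 β-lactamase reporter, VDR-UAS-bla HEK293T, agonist mode. Cells plated 5 h at 37 °C, compound titration 16 h at 37 °C, CCF4 dye 2 h RT, ratio 460/530 nm. Hill fit → EC50, efficacy vs 50 nM 1α,25-(OH)2D3.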

[19] = qHTS assay for small molecule activators of the nuclear factor-kappa B (NF-kB) signaling pathway (AID 651749; active means well fitted activation curve with a large enough effect in the signal ratio; the % refers to the signal ratio; further: % of control where 0% means no effect); conditions: NF-kB-bla ME-180 cells, beta-lactamase FRET ratio, 16 h; stronger effect = higher value
How it was run: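 Screening used 2,000 ME-180 reporter cells per well exposed to pinned compound (23 nL) or DMSO; after 16 hr at 37C, beta-lactamase expression under NF-kB control was assessed through FRET.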

[20] = qHTS assay for cell viability of the p53RE-bla HCT-116 cell line (AID 743292); conditions: p53RE-bla HCT-116 viability, ATP luminescence, 16 h; series mostly up to 95 µM; further: on the % scale 0 is the no-effect control and ±100 the full control effect; nearly all actives have a fitted effect of over 55% in size
How it was run: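 ATP-based luminescent viability (CellTiter-Glo, 30 min RT) after 16 h compound treatment at 37 C of p53RE-bla HCT-116 cells, seeded at 4,000 cells/well and rested 5 h before dosing.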

c1ccc2ncccc2c1
inactive: Potency [1] > 92 µM | activity change, negative = cytotoxicity [2] -0.00606% | Potency [3] | Potency [4] | Potency [5] | activation [6] -12.1% | Potency [8] | Potency [9] | Potency [10] | Potency [11] | Potency [12] | Potency [13] | outcome [14]
5.03%: max response [7]

COc1ccc([N+](=O)[O-])cc1N
inactive: Potency [1] > 92 µM | Potency [15] | activity change, negative = cytotoxicity [2] -29.6% | Potency [16] | Potency [3] | Potency [4] | Potency [5] | activation [6] 2.11% and 1.38% | Potency [17] | Potency [18] | Potency [8] | Potency [9] | activation [19] 2.19% and -0.307% | Potency [12] | Potency [13] | outcome [14]
active: Potency [10] 30.6 µM
-3.38% and -0.384%: max response [7]

COc1ccc(C(=O)Nc2ccccc2)cc1[N+](=O)[O-]
inactive: Potency [1] > 92 µM | Potency [15] | Potency [4] | Potency [5] | activation [6] -1.05% | Potency [17] | Potency [18] | Potency [8] | Potency [9] | activation [19] 1.42% | Potency [11] | Potency [12]

OC1CCCCC1
inactive: Potency [1] > 92 µM | activity change, negative = cytotoxicity [2] -12.6% | Potency [16] | Potency [3] | Potency [4] | Potency [5] | activation [6] -3.35% | Potency [17] | Potency [18] | Potency [8] | Potency [9] | Potency [10] | Potency [11] | Potency [12] | Potency [13] | Potency [20] | outcome [14]
-4.1%: max response [7]

CCCCNCC
inactive: Potency [1] > 92 µM | activity change, negative = cytotoxicity [2] -8.38% | Potency [16] | Potency [3] | Potency [4] | Potency [5] | activation [6] -12.1% | Potency [10] | Potency [11] | Potency [12] | Potency [13] | Potency [20] | outcome [14]
-3.36%: max response [7]

O=[N+]([O-])c1cccc(I)c1
inactive: Potency [1] > 92 µM | activity change, negative = cytotoxicity [2] -7.89% | Potency [16] | Potency [3] | Potency [4] | Potency [5] | activation [6] -12.6% | Potency [17] | Potency [18] | Potency [8] | Potency [9] | Potency [10] | activation [19] -0.0255% | Potency [11] | Potency [12] | Potency [13] | outcome [14]
-0.727%: max response [7]

CCNC(=S)NCC
-2.72%: max response [7]
inactive: Potency [1] > 92 µM | Potency [15] | Potency [3] | Potency [4] | Potency [5] | Potency [17] | Potency [18] | Potency [9] | Potency [10] | activation [19] 0.201% | Potency [11] | Potency [12] | Potency [13] | outcome [14]
